Laboratory results: PubChem BioAssay (Tox21)
Results filed as inconclusive are left out. A number with no mark means an inactive call. Calls come from the whole dose curve; as a rule, active = well fitted cell-killing curve with a large enough effect in the repeat runs; inconclusive = weak or mixed curves, or effect the other way; inactive = no such curve, though single readings can be large or run the other way.

assay: qHTS assay to identify small molecule antagonists of the sonic hedgehog signaling (Shh) pathway - cell viability counter screen (AID 1259367); settings: NIH/3T3 Gli1-Luc viability, CellTiter-Fluor, 24 h; series mostly up to 92.4 µM; viability change, negative = cytotoxic: at the top concentration; note: nearly all actives have a fitted effect of over 55% in size
Source text: National Center for Advancing Translational Sciences [NCATS]
NIH Chemical Genomics Center [NCGC]
U.S. Environmental Protection Agency [EPA]
National Institutes of Environmental Health Sciences [NIEHS]
National Toxicology Program [NTP]
U.S. Food and Drug Administration [FDA]
The sonic hedgehog (Shh) pathway is essential for normal embryonic development. Dysregulation of the Shh pathway can cause severe developmental defects in organs. Therefore chemicals that interfere with the pathway are potential developmental toxicants. A cell line designated 3T3Gli1-Luc (DMB/OARSA/CFSAN/FDA, Laurel, MD), a NIH/3T3 derived clone containing stably integrated Gli1-Luc reporter is used to detect chemical interference of the Shh pathway, by changes in the expression of the firefly Luc gene under the control of the Gli1 transcriptional response element. This cell line was used to screen Tox21 libraries for identifying and prioritizing the potential developmental toxicants that interfere Shh pathway. Conditioned medium-stimulated mode was used to screen for chemicals inhibiting Shh signaling. The cytotoxicity of the compounds was tested in parallel by measuring the cell viability using CellTiter-Fluor assay system (Promega, Madison, WI) in the same wells.
Tox21 Assay Protocol Summary:
3T3 Gli1-Luc cells were dispensed at 2,000 per well in 5uL of culture medium into white solid bottom 1536-well plates (Greiner Bio-One, Monroe, NC) using a Multidrop Combi (Thermo Scientific, Waltham, MA) dispenser. The assay plates were incubated at 37 C and 5% CO2 for 4hr, and then 23nL of compounds dissolved in DMSO and positive control were transferred using a Pintool station (Wako, San Diego, CA). The compound transfer was followed by the addition of 1ul conditioned medium or assay buffer using two separate tips of Flying Reagent Dispenser (FRD, Aurora Discovery, San Diego, CA). The assay plates were incubated at 37C and 5% CO2 for 24hr. For viability read, after 23hr of compound treatment, 1uL of CellTiter-Fluor reagent (Promega Corporation, Madison, WI) was added to each well of the assay plates using Flying Reagent Dispenser (FRD, Aurora Discovery, San Diego, CA) and incubated the assay plates at 37C for 1hr. The fluorescence signal was quantified using a ViewLux plate reader (Perkin Elmer, Shelton, CT).
% is set by controls: 0 for no effect and ±100 for the full control effect.

| SMILES | viability change, negative = cytotoxic |
| --- | --- |
| CC[C@H]1OC(=O)[C@H](C)[C@@H](O[C@H]2C[C@@](C)(OC)[C@@H](O)[C@H](C)O2)[C@H](C)[C@@H](O[C@@H]2O[C@H](C)C[C@H](N(C)C)[C@H]2O)[C@](C)(OC)C[C@@H](C)C(=O)[C@H](C)[C@@H](O)[C@]1(C)O | -21.1% |
| CC/C=C\CCOC(C)OCC (stereo not given) | 1.8% [at 42.5 µM] |
| CCN(Cc1ccccc1)c1ccccc1 | -26.7% |
| CCCCCCCCCCCCCCCCCCO | 4.46% [at 42.5 µM] |
| O=C(c1ccccc1O)c1ccccc1O | -7.65% |
| Nc1c2c(nc3c1CCC3)CCCC2 | 2.76% [at 42.5 µM] |
| Cc1ccc(-c2ncc(Cl)cc2-c2ccc(S(C)(=O)=O)cc2)cn1 | -11% [at 42.5 µM] |
| Nc1ccn([C@@H]2O[C@H](CO)[C@@H](O)[C@@H]2O)c(=O)n1 | -8.87% |
| Cc1coc2ccccc2c1=O | 1.05% [at 42.5 µM] |
| NC(CCC(=O)O)C(=O)O (stereo not given) | -2.86% |
| CCCn1cc[n+](C)c1C | 0.776% |
| CCOC(=O)c1cnc2c(cnn2CC)c1NN=C(C)C | 2.15% [at 42.5 µM] |
| Cc1ccccc1N=C(N)N=C(N)N | 8.36% |
| CCCCCC(C)N (stereo not given) | 0.475% [at 42.5 µM] |
| NCCCC(N)(C(=O)O)C(F)F (stereo not given) | 3.23% [at 42.5 µM] |
| CC1=CCC(O)(C(C)C)CC1 (stereo not given) | 2.45% |
| Cc1onc(-c2c(Cl)cccc2Cl)c1C(=O)Cl | 11.1% [at 42.5 µM] |
| CO[C@@]1(NC(=O)CSC[C@@H](N)C(=O)O)C(=O)N2C(C(=O)O)=C(CSc3nnnn3C)CS[C@@H]21 | 5.78% [at 42.5 µM] |
| Cc1ccnc(NS(=O)(=O)c2ccc(N)cc2)n1 | 3.2% [at 42.5 µM] |
| CC(=O)c1ccc2ccccc2c1 | 0.0125% |

| SMILES | viability change, negative = cytotoxic |
| --- | --- |
| N[C@H](C(=O)O)[C@@H](O)c1ccc(O)c(O)c1 | -3.05% [at 42.5 µM] |
| CCOC(=O)CCC(=O)OCC | 1.28% |
| C[N+](C)(CCOc1ccccc1)Cc1cccs1 | 10.9% [at 42.5 µM] |
| C=CC(C)(CCC=C(C)C)OC(=O)CC (stereo not given) | 1.17% |
| Nc1ccn([C@@H]2O[C@H](CO)[C@@H](O)C2O)c(=O)n1 (stereo not given in full) | -5.87% |
| CC(C)CC(C)(N)C#N (stereo not given) | 0.787% |
| C1CCC2(CCCCO2)OC1 | 6% |
| CN(C)[C@@H]1C(=O)C(C(=O)NCN2CCCC2)=C(O)[C@@]2(O)C(=O)C3=C(O)c4c(O)cccc4[C@@](C)(O)C3C[C@@H]12 (stereo not given in full) | 0.268% [at 42.5 µM] |
| Nc1ccccn1 | 9.76% |
| O=C(O)CNC(=O)c1ccc(CO)o1 | 1.73% |
| CC(C)(C)c1ccc(-c2ccc(C(C)(C)C)cc2)cc1 | 4.32% |
| C[N+]1(C)CCCC(OC(=O)C(O)(c2ccccc2)c2ccccc2)C1 (stereo not given) | 1.46% [at 42.5 µM] |
| CCCCCCCCN1CCCC1=O | 1.53% |
| CC(=O)c1ccccc1[N+](=O)[O-] | -12.7% |
| O=C(CO)[C@@H](O)[C@H](O)[C@H](O)CO | 7.23% |
| CC(CO)(CO)[N+](=O)[O-] | -1.97% |
| O=[N+]([O-])c1ccc(/C=N\O)o1 | 0.908% [at 42.5 µM] |
| CO/N=C(\C(=O)N[C@@H]1C(=O)N2C(C(=O)O)=C(CSc3nc(=O)c(O)nn3C)CS[C@H]12)c1csc(N)n1 | -2.26% [at 42.5 µM] |
| O=C(O)Cc1csc(-c2ccc(Cl)cc2)n1 | 2.12% [at 42.5 µM] |
| CCCCCCC#CC(=O)OC | 0.259% |
